Drawing on PubChem BioAssay AID1259415 (National Center for Advancing Translational Sciences (NCATS), 2018), this text covers activity change, negative = inhibition for 88 compounds.

Out of some 410,000 compounds screened, about 18,000 (4.4%) were called active. Roughly 7% stayed inconclusive and do not appear here. What follows is part of a selection rich in actives, with near analogues and random picks from the rest. Unmarked numbers belong to inactive results. No stated cut-off is given here; in the data, active means activity change below about -60%; inconclusive means no clear call, values can overlap the other calls; inactive means above about -39%.
On the % scale 0 is the no-effect control and ±100 the full control effect.

The assay can be described thus: qHTS Assay for inhibitors of the human cytomegalovirus (HCMV). The conditions noted are these: HFF cells, HCMV-luciferase reporter, 72 h; at 57.5 µM; hits give low values. A digest of the protocol: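 Compounds were evaluated in HFFs infected with an HCMV luciferase reporter virus (MOI 1 PFU/cell). Luciferase in lysates collected 72 h post infection served as the replication measure.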
(Quantitative high-throughput screening tests each substance at several concentrations.)
With `O=C(CSc1cn(CC(=O)N2CCOCC2)c2ccccc12)Nc1ccccc1`, the activity change, negative = inhibition is 19.2%. The value for `O=S(=O)(c1ccc(Br)cc1)c1nc(-c2ccccc2)oc1NCc1cccnc1` was -3.8%.

For the compound `CCOc1ccc(CNC(=O)c2ccc(CS(=O)c3ccccc3)o2)cc1` (stereo not drawn), the activity change, negative = inhibition was -3.55%.

For the compound `COc1cccc(-c2nc(S(=O)(=O)c3ccc(C)cc3)c(NCc3ccccc3)o2)c1`, the activity change, negative = inhibition is 2.24%. The value for `CC1CN(C(=O)c2cc(COc3c(F)cccc3F)on2)CCN1C` (stereo not drawn) was 3.63%; that for `Cc1ccc2nc(C)c3c(c2c1)N(c1ccccc1)CC3` was -71.1% (active); that for `Cc1nc2nc(C)c(NS(=O)(=O)c3ccc(C(C)(C)C)cc3)c(=O)n2[nH]1` was 2.48%. As to `Cc1cc(C)c2oc(-c3cccc(NC(=O)c4cccc(F)c4)c3C)nc2c1`, the activity change, negative = inhibition is -0.821%. The value for `CCC(=C/c1sc2ccc3ccccc3c2[n+]1C)/C=C1\Sc2ccc3ccccc3c2N1C` was -100% (active).

Regarding `Cc1ccc(-c2nnc(SCc3ccccc3C)o2)cc1`, the activity change, negative = inhibition was 82.8%. As for `O=C(CSc1nn(-c2ccc(F)cc2)c(=S)s1)NC1CCS(=O)(=O)C1` (stereo not drawn), the figure is -34.3%; as for `CC1CCCN(Cc2c(O)ccc3c(=O)c(Oc4ccc(C(C)(C)C)cc4)c(C(F)(F)F)oc23)C1` (stereo not drawn), -38.5%; as for `Nc1nc(Nc2ccccc2F)nc(NC2CCCCC2)c1[N+](=O)[O-]`, -66% (active).

In the case of `O=S(=O)(NCCS(=O)(=O)N1CCN(c2ccccc2)CC1)c1ccc(Cl)cc1`, the activity change, negative = inhibition is -35.4%.

As to `Cc1ccc(N2C(=O)C(CC(=O)Nc3cccc(F)c3)N(CCc3ccncc3)C2=O)cc1` (stereo not drawn), the activity change, negative = inhibition is -29.9%. As for `CC1Cc2ccccc2N1CC(=O)Nc1ccc(S(N)(=O)=O)cc1` (stereo not drawn), the figure is -32.9%; as for `COc1ccc(NC(=O)C(CC(C)C)NS(=O)(=O)c2ccc3c(c2)CCN3C(C)=O)cc1OC` (stereo not drawn), -16%. `Fc1ccc(-c2nc(Nc3cccc(Cl)c3)nc3c2COc2ccccc2-3)cc1`: the activity change, negative = inhibition was -30.5%.

Regarding `Cc1oc2c(c1C(=O)N1CCOCC1)C(=O)c1ccccc1C2=O`, the activity change, negative = inhibition was -101% (active). The value for `[O-][N+]12CCCCC1CCCC2CO` (stereo not drawn) was -29%; that for `O=C(Cn1nc(C(F)(F)F)c2c1CCC2)NCc1ccc(F)cc1` was -0.659%. In the case of `Nc1nc(SCC(=O)NCCN2CCOCC2)nc2sc3c(c12)CCC3`, the activity change, negative = inhibition is 5.31%. The value for `Cc1cccc(OCC(=O)NCCNC(=O)c2cccnc2)c1` was -66.9% (active). As for `COc1cccc(C(=O)c2sc3nc(-c4ccccc4)cc(C(F)(F)F)c3c2N)c1`, the figure is 7.18%; as for `CN1CCN(Cc2ccc(OC(F)(F)F)cc2)CC1`, -3.19%; as for `O=C(Nc1ccc2nc(SCC(=O)N3CCCc4ccccc43)sc2c1)c1ccc(F)cc1`, -5.14%. Regarding `CCOC(=O)c1c(N)n(-c2cccc(C)c2C)c2nc3ccccc3nc12`, the activity change, negative = inhibition was 3.84%.

Turning to `N#Cc1ccc(CSc2ncccn2)cc1`, the activity change, negative = inhibition is 4.06%. `CCOC(=O)C1CCCN(C(=O)c2ccc(-n3ccc4ccccc43)s2)C1` (stereo not drawn): the activity change, negative = inhibition was 7.94%. The value for `COc1ccc(NC(=O)CCNS(=O)(=O)c2ccc3c(c2)CCCC(=O)N3)cc1Cl` was -20.5%; that for `Cc1ccc(S(=O)(=O)N(C)C)cc1NC(=O)c1ccccc1Br` was -5.46%; that for `Cc1cc(N2CCN(c3ccc(F)cc3)CC2)n2ncnc2n1` was -22.6%.

As for `Cn1cc(S(=O)(=O)N2CCCCCC2)cc1C(=O)N1CCN(c2ccc(F)cc2)CC1`, the activity change, negative = inhibition is -13.3%.

For the compound `CCN(CC(=O)Nc1cccc(S(N)(=O)=O)c1)Cc1nc2ccccc2c(=O)[nH]1`, the activity change, negative = inhibition is -27.6%. `Cc1cccc(C(=O)OCC(=O)NC(C)C2CC3CCC2C3)c1O` (stereo not drawn): the activity change, negative = inhibition was 50.9%.

Regarding `Cc1ccc(-c2nn(CCC(=O)Nc3ccc(Cl)c(Cl)c3)c(=O)c3ccccc23)cc1`, the activity change, negative = inhibition was -16.5%. In the case of `CCOC(=O)C1(C(F)(F)F)N=C(N(C)C)OC(N(C)C)=N1`, the activity change, negative = inhibition is 9.94%. As for `COc1cccc(C(=O)N(Cc2cccc(Cl)c2)Cc2ccco2)c1`, the figure is -7.17%. As for `COC(=O)CC(CC(=O)OC)n1cccc1`, the figure is 19.2%; as for `CC(C)(C)c1ccc(CN2C(=O)CN=C(c3ccccc3)c3ccccc32)cc1`, -79.6% (active). `CN1CCN(/N=C/c2c[nH]c3ccccc23)CC1`: the activity change, negative = inhibition is 41%. The value for `CCOc1ccc(-c2n[nH]c3c2C(c2ccccc2OC)N(c2ccc(Br)cc2)C3=O)cc1` (stereo not drawn) was 21.3%; that for `CCCNC(=S)N1CCC(NC(=O)C23CC4CC(CC(C4)C2)C3)CC1` was 20%; that for `COCC1CCCCN1C(=O)c1cc(COc2ccc(C)c(C)c2)on1` (stereo not drawn) was 50.2%. As to `CSc1ccccc1NC(=O)CN(C)CC(=O)Nc1ccc(Cl)cc1[N+](=O)[O-]`, the activity change, negative = inhibition was -26.6%. The value for `CC(=O)Nc1ccc(NC(=O)CSc2nnc3c4cc(Br)ccc4n(C)c3n2)cc1` was 38.8%; that for `Cc1cccc(C(=O)Nc2ccc(S(=O)(=O)N3CCCCC3c3cccnc3)cc2)c1` (stereo not drawn) was -34.9%.

`CC(Nc1ccccc1)c1cccnc1` (stereo not drawn): the activity change, negative = inhibition is 4.97%. As for `COc1ccccc1N(CC(=O)N1CCCCC1)S(=O)(=O)c1ccccc1`, the figure is -0.178%; as for `CCOc1ccc(NC(=O)c2cc3c(=O)n(Cc4cccs4)ccc3nc2C)cc1`, -12.4%; as for `Cc1ccc(NC(=O)COC(=O)CNC(=O)c2ccc(Cl)cc2Cl)cc1S(=O)(=O)N1CCOCC1`, -100% (active). For `CCNS(=O)(=O)c1ccc(CCC(=O)N2CCN(c3ccc(OC)cc3)CC2)cc1`, the activity change, negative = inhibition was -33.4%. Take `Cc1ccc(-n2nc3c(=O)n(C(C)C(=O)NCc4ccc5c(c4)OCO5)nc(C)c3c2C)cc1` (stereo not drawn): the activity change, negative = inhibition is -83.4% (active).

On to `COc1ccc(-c2c(C#Cc3ccccc3)c3ccccc3n2C)cc1`, for which the activity change, negative = inhibition is -78.4% (active). As for `Cc1cc(C)c(SCCc2ccncc2)c(C)c1`, the activity change, negative = inhibition is -63.8% (active). The value for `COc1ccc(C(C)(C)C)cc1NC(=O)CN(C)C1=NS(=O)(=O)c2ccccc21` was 6.84%; that for `COC(=O)CCCCCN1C(=O)NC(c2ccc(-c3ccccc3)cc2)C(C(=O)OCc2ccccc2)=C1C` (stereo not drawn) was 19.6%; that for `O=C(NC(=O)N1CCSCC1)c1c(Cl)cccc1Cl` was 7.68%. The value for `Cc1cc2c(cc3c(SCc4cccc(Cl)c4)nnc(C)n32)o1` was 4.43%. As to `COc1cc(OC)c(NC(=O)c2nc(-c3ccncc3)no2)cc1Cl`, the activity change, negative = inhibition was -9.36%. As for `CC1Cc2cc(S(=O)(=O)CCC(=O)NCc3ccc(Cl)cc3)ccc2N1C(=O)C1CC1` (stereo not drawn), the figure is 4.59%.

In the case of `CN(CCNC(=O)c1cc2c(-c3ccccc3F)nn(C)c2s1)C1CCCCC1`, the activity change, negative = inhibition was -6.98%. With `CCCC1=Nc2cc(C(=O)NCc3ccco3)ccc2Sc2ccccc21`, the activity change, negative = inhibition was -69.1% (active).

As to `CCOC(=O)C1CN(S(=O)(=O)c2ccc(F)cc2)C1`, the activity change, negative = inhibition was 41%.

Regarding `CC(C)N(C(=O)Cn1c(SCC(=O)N2CCN(c3ccccc3)CC2)nc2ccccc21)C(C)C`, the activity change, negative = inhibition was -20.6%. On to `CCOc1cccc(/C=N/NC(=S)NCCN2CCOCC2)c1O`, for which the activity change, negative = inhibition was -99.8% (active). As for `Cc1ccc(Nc2nc(Cl)c(C=O)s2)cc1`, the figure is -12.1%; as for `O=C(Nc1ncc2c(n1)-c1ccccc1OC2)c1ccc(Cl)cc1`, 16.2%; as for `Cc1cc(C)cc(NS(=O)(=O)c2cc3c(cc2C)NC(=O)CO3)c1`, -26.3%. The value for `COc1cccc(N2CCN(S(=O)(=O)c3cc(Br)cc4c3N(C(=O)C3CC3)CC4)CC2)c1` was 7.82%.

On to `O=C(/C=C/c1ccc(OCc2c(F)cccc2Cl)cc1)N1CCOCC1`, for which the activity change, negative = inhibition was -85.8% (active). On to `CN(C1CCS(=O)(=O)C1)S(=O)(=O)c1ccc2ccccc2c1` (stereo not drawn), for which the activity change, negative = inhibition was -24.3%. As for `O=C(Cc1ccccc1)Nc1sc2c(c1C(=O)Nc1ccc(Br)cc1)CCC2`, the figure is 5.03%. As for `CCn1cc(C(=O)NCCc2ccccc2)c(=O)c2cc(S(=O)(=O)N3CCCCCC3)ccc21`, the figure is -9.08%. For `COCCN(CCOC)S(=O)(=O)c1ccc(C(=O)Nc2nc3c(s2)CCc2ccccc2-3)cc1`, the activity change, negative = inhibition was -63.9% (active). `CCOC(=O)c1ccc(N2C(=O)c3n[nH]c(C)c3C2c2ccc(O)c(OC)c2)cc1` (stereo not drawn): the activity change, negative = inhibition was -24.9%. `CNS(=O)(=O)c1ccc2c(c1)[nH]c(=S)n2C`: the activity change, negative = inhibition is -5.5%. As to `Cc1ccc(CS(=O)(=O)CCC(=O)NC2CC2)cc1`, the activity change, negative = inhibition is -21.8%. As for `CC[C@H](C)[C@H]1CNC(=O)C(=O)N1CC1CCN(CCc2ccc(OC)c(OC)c2)CC1`, the figure is 15.6%; as for `Cc1nnc(SCc2nc3ccccc3nc2C)s1`, 32.2%. In the case of `COc1ccc(NC(=O)CSc2nccn2C2CCCC2)cc1OC`, the activity change, negative = inhibition was -35.1%. As for `Cc1ccc(S(=O)(=O)Oc2ccc(/C=N/NC(=O)c3c(Cl)cnn3C)cc2)cc1`, the figure is 22%; as for `Cc1oc2cc3oc(=O)ccc3cc2c1C`, 57.6%; as for `O=C(NC1CCCCC1)c1ccc(Cn2c(SCc3ccccc3)nc3cccnc32)cc1`, 13.4%. Consider `COc1ccc(NS(=O)(=O)c2cc3c4c(c2)CC(=O)N4CCC3)cc1Cl`, for which the activity change, negative = inhibition is -18.7%.

On to `COc1ccc(OC)c(NC(=O)CSC2=Nc3ccccc3C3=NC(CC(=O)NCc4ccc(F)cc4)C(=O)N23)c1` (stereo not drawn), for which the activity change, negative = inhibition was -67.3% (active). The value for `O=C(CN(Cc1ccccc1)C(=O)CCC(=O)Nc1ccccn1)NCCc1ccccc1` was 18.2%; that for `COc1ccc(C2c3ccc(O)cc3Oc3ncn(CCCO)c(=N)c32)cc1OC` (stereo not drawn) was 0%.
